Rab9 promoter act: qHTS Assay for Rab9 Promoter Activators | AID 485297, 2010 | Huh7 Rab9 promoter-luciferase reporter, luminescence, 24 h | 320,000 compounds, 2.8% hits | Potency, µM (series often up to 9.22 µM), most hits filed as activators; also: nearly all actives have a fitted effect of over 60% in size
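Measured in stably transfected Huh7 cells bearing a Rab9 promoter–luciferase construct: 24 h compound treatment at 37 °C, followed by luminescence detection.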
SMN2 splice enh: qHTS Assay for Enhancers of SMN2 Splice Variant Expression | Potency, µM (titrated, usually from 46.1 µM), usual class: activators | 210,000 compounds, 2.8% hits | AID 1458, 2008 | HEK293 SMN2-luciferase splicing reporter, luminescence, 30-36 h; also: nearly all actives have a fitted effect of over 55% in size
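qHTS luciferase splicing reporter: luminescence rises when SMN2 exon 7 is included in transfected HEK293 cells. Compound exposure lasted 30-36 h at 37C, with 4.5 mM final sodium butyrate as control, followed by a ONE-Glo read.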
ELG1 genotoxic: qHTS screen for small molecules that induce genotoxicity in human embryonic kidney (HEK293T) cells expressing luciferase-tagged ELG1; HEK293T ELG1-luciferase reporter, luminescence, 16 h; Potency, µM (titrated, usually from 46 µM), hits mostly activators; 330,000 compounds, 1.3% hits; AID 504466, 2011; also: nearly all actives have a fitted effect of over 60% in size
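Reporter readout depends on ELG1 protein level, which increases with genetic stress. After 16 hr compound exposure at 37 °C, luciferase activity was quantified using ONE-Glo.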
NPC1 prom act: qHTS Assay for NPC1 Promoter Activators | Huh7 NPC1 promoter luciferase reporter, 24 h | Potency, µM (highest dose often 9.22 µM), hits mostly activators | 320,000 compounds, 2.4% hits | AID 485313, 2010; also: nearly all actives have a fitted effect of over 60% in size
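Compounds in DMSO were transferred onto Huh7 NPC1-luciferase reporter cells pre-incubated 2 h; after 24 h at 37 °C, Amplite reagent was dispensed and luminescence recorded 10 min later.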
FLuc modulator: qHTS profiling assay for firefly luciferase inhibitor/activator using purifed enzyme and Km concentrations of substrates (counterscreen for miR-21 project). Luciferin 4-monooxygenase (Photinus pyralis), P08659. Potency, µM (highest dose often 57.5 µM), usual class: inhibitors. purified FLuc, Km substrates, luminescence inhibition. AID 588342, 2011. 360,000 compounds, 6.9% hits; also: nearly all actives have a fitted effect of over 55% in size
Target sequence (P08659 whole entry, looked up): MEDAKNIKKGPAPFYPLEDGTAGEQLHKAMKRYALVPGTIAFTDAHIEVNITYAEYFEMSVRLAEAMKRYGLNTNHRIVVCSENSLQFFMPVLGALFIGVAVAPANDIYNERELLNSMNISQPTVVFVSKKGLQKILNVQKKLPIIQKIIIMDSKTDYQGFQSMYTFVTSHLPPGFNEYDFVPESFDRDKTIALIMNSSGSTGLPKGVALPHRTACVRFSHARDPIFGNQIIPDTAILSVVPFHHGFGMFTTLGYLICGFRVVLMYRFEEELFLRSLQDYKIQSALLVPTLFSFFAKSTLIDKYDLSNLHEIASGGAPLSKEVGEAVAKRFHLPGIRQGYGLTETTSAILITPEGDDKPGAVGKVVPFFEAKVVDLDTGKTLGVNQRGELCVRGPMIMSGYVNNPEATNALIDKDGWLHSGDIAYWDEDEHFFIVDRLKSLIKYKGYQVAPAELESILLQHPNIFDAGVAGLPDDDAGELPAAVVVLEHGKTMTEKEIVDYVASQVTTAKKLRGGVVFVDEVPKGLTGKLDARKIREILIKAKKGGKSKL
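Purified P. pyralis luciferase (10nM final) with 10uM D-luciferin and 10uM ATP (Km levels) in 50mM Tris acetate pH 7.5, 10mM Mg acetate, 0.01% Tween-20, 0.05% BSA; qHTS 6-point titration, ~60 µM downward; luminescence read.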
Large screens that a line does not name were inactive. Sampled rows, rich in hits. Any-hit rate of the full collection: about 7.4%. Calls follow the shape of the dose curve; as a rule, active = well fitted curve in the direction sought with a large enough effect; inconclusive = small, poorly fitted or top-dose-only effect, or another doubt; inactive = no such curve, though single readings can be large; an effect the other way counts as inactive or inconclusive.

CCOc1ccc(S(=O)(=O)c2cc3cccc(OCC)c3oc2=O)cc1	none (no result: Rab9 promoter act, ELG1 genotoxic, NPC1 prom act)
COCc1ccc(CN2CCc3c([nH]c4ccccc34)C2CC(C)C)o1 (centres undefined)	none (no result: SMN2 splice enh)
COc1cccc(NC(=O)CSc2nnc(COc3ccc4c(c3)CCCC4)o2)c1	FLuc modulator 21µM
CCOc1ccc(N2CC(C(=O)NC3=NCCS3)CC2=O)cc1 (centres undefined)	none (no result: SMN2 splice enh)
Cc1cc(N/N=C/c2ccc(O)c(C)c2O)nc(-c2ccccc2O)n1	FLuc modulator inconclusive
CC1(c2ccccn2)Nc2ccccc2-c2nc3ccccc3n21 (centres undefined)	FLuc modulator inconclusive
COc1ccc(NC(=O)CSc2nnnn2-c2ccc(OC)cc2)cc1	none
COc1ccccc1/C=N/NC(=O)c1csc(C)c1C	FLuc modulator 3.4µM
CCc1ccc(CNC(=O)CCCC(=O)n2nc(C)c3ccccc32)cc1	none (no result: SMN2 splice enh)
COC(=O)c1sc(Nc2ccccc2)nc1C	Rab9 promoter act inconclusive, ELG1 genotoxic inconclusive, NPC1 prom act inconclusive, FLuc modulator 19µM
O=C(CNc1ccc2ccccc2c1)N/N=C/c1ccccn1	none (no result: SMN2 splice enh)
C#CCOCCOCCOCCNc1nc(N2CCN(C(=O)[C@H](CCC(=O)O)n3cc([C@@H](N)[C@H](C)CC)nn3)CC2)nc(N2CCN(C(=O)[C@H](CCC(=O)O)n3cc([C@@H](N)CC(N)=O)nn3)CC2)n1	none (no result: Rab9 promoter act, SMN2 splice enh, NPC1 prom act, FLuc modulator)
Clc1cccc(Cl)c1-c1noc(CN2CCOCC2)n1	none (no result: SMN2 splice enh)
O=C(CC(=O)c1ccccc1)c1ccccc1	SMN2 splice enh 12.6µM (no result: Rab9 promoter act, ELG1 genotoxic, NPC1 prom act, FLuc modulator)
Cn1ccnc1SCC(=O)Nc1cccc(Br)c1	none (no result: Rab9 promoter act, ELG1 genotoxic, NPC1 prom act)
CCOCC(=O)Nc1ccc2c(c1)OCCO2	Rab9 promoter act 3.2µM, SMN2 splice enh inconclusive, ELG1 genotoxic inconclusive, NPC1 prom act inconclusive, FLuc modulator inconclusive
COc1cc(CNC(C)(C)CO)ccc1OCC(=O)NC(C)(C)C	none
O=C(OCc1nnc(-c2ccccc2)o1)c1ccco1	FLuc modulator 24µM
COc1ccc(-c2csc(N3CCC(C(N)=O)CC3)n2)cc1	Rab9 promoter act inconclusive, FLuc modulator 21µM (no result: SMN2 splice enh)
CCOC(=O)/C=C/c1cnn(-c2ccccc2)c1	Rab9 promoter act inconclusive, ELG1 genotoxic inconclusive, NPC1 prom act inconclusive, FLuc modulator 15µM (no result: SMN2 splice enh)
O=C(O)C=C1CCN(c2ncc(C(F)(F)F)cc2Cl)CC1	Rab9 promoter act inconclusive, NPC1 prom act inconclusive, FLuc modulator 19µM
COc1ccc2nc(C)cc(SCC(=O)NNC(=O)COc3ccccc3)c2c1	none
CCOC(=O)c1nc2c(ccc3ccccc32)cc1C	FLuc modulator 15µM (no result: SMN2 splice enh)
O=C(COC(=O)CSc1ccc(Cl)cc1)Nc1ccc2[nH]c(=O)[nH]c2c1	none (no result: Rab9 promoter act, SMN2 splice enh, NPC1 prom act, FLuc modulator)
CCOC(=O)C(C(=O)OCC)N(C#N)c1nc(OC)nc(N(C)C)n1	SMN2 splice enh 3.2µM
COC(=O)c1cnn(-c2nc(-c3ccccc3)cs2)c1N	Rab9 promoter act inconclusive, ELG1 genotoxic inconclusive, NPC1 prom act inconclusive, FLuc modulator 2.7µM (no result: SMN2 splice enh)
CCCCOc1ccc(-c2ncc([N+](=O)[O-])cn2)cc1	Rab9 promoter act 3.16µM, ELG1 genotoxic inconclusive, NPC1 prom act 3.98µM, FLuc modulator inconclusive (no result: SMN2 splice enh)
C=CCNC(=O)c1onc(CSc2ccc(Cl)cc2)c1C(=O)O	SMN2 splice enh inconclusive, FLuc modulator 16.9µM
Nc1nc(Nc2cccc(Cl)c2)sc1C(=O)c1ccc(F)cc1	none (no result: Rab9 promoter act, SMN2 splice enh, ELG1 genotoxic, NPC1 prom act)
CC(=O)c1cccc(N(CC(=O)NC2CCCCC2)C(=O)CCC(=O)Nc2nc(C)cs2)c1	none (no result: SMN2 splice enh)
CCN(CC)c1ccc(-c2nc3cnccn3c2NC2CCCC2)cc1	FLuc modulator 11µM
N#Cc1ccccc1S(=O)(=O)N1CCN(c2cnccn2)CC1	none
c1csc(-c2nnc(NC3CCCCC3)c3ccccc23)c1	FLuc modulator 12µM
O=C(N/N=C/C=C\c1ccco1)c1ccccn1	ELG1 genotoxic inconclusive, NPC1 prom act inconclusive, FLuc modulator inconclusive (no result: SMN2 splice enh)
Cc1c(Cl)cccc1NC(=O)Nc1ccc2snnc2c1	FLuc modulator inconclusive (no result: Rab9 promoter act, ELG1 genotoxic, NPC1 prom act)
CN(C)c1ccc(/C=C(\C#N)C(=O)OCC(=O)N(C)C2CCS(=O)(=O)C2)cc1 (centres undefined)	ELG1 genotoxic inconclusive, FLuc modulator 23.9µM (no result: SMN2 splice enh)
Cc1cc2ccccc2c[n+]1CC(O)C[n+]1cc2ccccc2cc1C	none (no result: Rab9 promoter act, ELG1 genotoxic, NPC1 prom act, FLuc modulator)
CCOc1ccc(-c2nc(-c3cccnc3)no2)cc1	Rab9 promoter act 0.56µM, SMN2 splice enh 1µM, ELG1 genotoxic inconclusive, NPC1 prom act 0.63µM, FLuc modulator 0.95µM
